# Of roughly 7,900 targets only a part is listed; those with a hit were picked by preference. About 0.6% of all pairs of compound and target were hits. Unmarked numbers belong to inactive results.
# Legend:
# Assay in all cases: log2 fold change, soluble protein after heating vs DMSO (PISA); higher = thermal stabilisation; K562 cells, 10 uM, 30 min; active = over 0.2 and 3.5 SD of the protein, either way, in both replicates (recomputed)
# [1] = compound: CC1=C(C=C(C=C1)NC(=O)C2=CC(=CC=C2)C(C)(C)C#N)NC3=CC4=C(C=C3)N=CN(C4=O)C
# Method in brief: (§1)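 K562 cells at 2×10^6 cells/mL were treated with 10 μM compound for 30 min. Aliquots were heated for 3 min across 48°C-58°C, pooled, and extracted in PBS with 0.5% NP-40 at 4°C; soluble protein was the supernatant after 21,000xg for 90 min. Soluble protein was quantified by TMTpro 16plex LC-MS/MS with channel sums equalised, and reported as log2 fold change in thermal stability against DMSO controls, with values from duplicates.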
# [2] = compound: CC1=C(C=C(C=C1)NC(=O)C2=CC(=CC=C2)N(C)C)NC(=O)C3=CC=C(C=C3)O
# Method in brief: as §1
# [3] = compound: CC1=CC=C(C=C1)SC2=C3C=C(SC3=CN=C2)C(=O)N
# Method in brief: as §1
# [4] = compound: CC1=NC(=CC=C1)C2=C(N=C(N2)C(C)(C)C)C3=CC4=NC=CN=C4C=C3
# Method in brief: as §1
# [5] = compound: CCCCN(Cc1ccc(C(=O)NO)cc1)C(=O)Nc1ccccc1 [Nexturastat A]
# Method in brief: as §1
# [6] = compound: CCCS(=O)(=O)Nc1ccc(F)c(C(=O)c2c[nH]c3ncc(-c4ccc(Cl)cc4)cc23)c1F [vemurafenib]
# Method in brief: as §1
# [7] = compound: CCCS(=O)(=O)Nc1ccc(F)c(C(=O)c2c[nH]c3ncc(Cl)cc23)c1F
# Method in brief: as §1
# [8] = compound: CCCc1cc(C)[nH]c(=O)c1CNC(=O)c1cc(-c2ccnc(N3CCN(C)CC3)c2)cc2c1cnn2C(C)C
# Method in brief: as §1
# [9] = compound: CCN(CC)Cc1ccc2cc(COC(=O)Nc3ccc(C(=O)NO)cc3)ccc2c1 [givinostat]
# Method in brief: as §1
# [10] = compound: CCN(CCCOc1ccc2c(Nc3cc(CC(=O)Nc4cccc(F)c4)[nH]n3)ncnc2c1)CCOP(=O)(O)O [barasertib]
# Method in brief: as §1
# [11] = compound: CC[C@@H]1C(=O)N(C)c2cnc(Nc3ccc(C(=O)NC4CCN(C)CC4)cc3OC)nc2N1C1CCCC1
# Method in brief: as §1
# [12] = compound: CC[C@@H]1C(=O)N(C)c2cnc(Nc3ccc(C(=O)N[C@H]4CC[C@H](N5CCN(CC6CC6)CC5)CC4)cc3OC)nc2N1C(C)C [volasertib]
# Method in brief: as §1
# [13] = compound: CC[C@H](C)N1C=C(C2=C(C=C(C=C21)C3=CN=C(C=C3)N4CCNCC4)C(=O)NCC5=C(C=C(NC5=O)C)C)C
# Method in brief: as §1
# [14] = compound: CC[C@H](C)[C@@H](C(=O)N[C@@H]([C@@H](C)O)C(=O)N[C@@H](CC(C)C)C(=O)[C@]1(CO1)C)NC(=O)[C@H]([C@@H](C)CC)N(C)C(=O)C [epoxomicin]
# Method in brief: as §1
# [15] = compound: CCn1c(C(=O)N(C2CC2)C2CC2)cc2c3c(ncn3C)c(Nc3cc(C)n(C)n3)nc21
# Method in brief: as §1
# [16] = compound: CCn1cc(-c2ccnc3[nH]c(-c4cccc(CN(C)C)c4)cc23)c(-c2ccc(NC(=O)N(C)C)cc2)n1
# Method in brief: as §1
# [17] = compound: CN(C)CC(=O)Nc1ccc2[nH]c(=O)c3ccccc3c2c1
# Method in brief: as §1
# [18] = compound: CN(CCOC1=CC=C(C=C1)C[C@H]2C(=O)NC(=O)S2)C3=CC=CC=N3 (racemic) [rosiglitazone]
# Method in brief: as §1
# [19] = compound: CN1C2=C(C3=C1C(=O)N(N=C3)CC4=CC(=CC=C4)N)SC(=C2)S(=O)C
# Method in brief: as §1
# [20] = compound: CN1CCC(CNc2ccc3ncc(-c4cccc(OC(F)(F)F)c4)n3n2)CC1
# Method in brief: as §1
# Sequence of UniProt O60264 (O60264 whole entry, looked up): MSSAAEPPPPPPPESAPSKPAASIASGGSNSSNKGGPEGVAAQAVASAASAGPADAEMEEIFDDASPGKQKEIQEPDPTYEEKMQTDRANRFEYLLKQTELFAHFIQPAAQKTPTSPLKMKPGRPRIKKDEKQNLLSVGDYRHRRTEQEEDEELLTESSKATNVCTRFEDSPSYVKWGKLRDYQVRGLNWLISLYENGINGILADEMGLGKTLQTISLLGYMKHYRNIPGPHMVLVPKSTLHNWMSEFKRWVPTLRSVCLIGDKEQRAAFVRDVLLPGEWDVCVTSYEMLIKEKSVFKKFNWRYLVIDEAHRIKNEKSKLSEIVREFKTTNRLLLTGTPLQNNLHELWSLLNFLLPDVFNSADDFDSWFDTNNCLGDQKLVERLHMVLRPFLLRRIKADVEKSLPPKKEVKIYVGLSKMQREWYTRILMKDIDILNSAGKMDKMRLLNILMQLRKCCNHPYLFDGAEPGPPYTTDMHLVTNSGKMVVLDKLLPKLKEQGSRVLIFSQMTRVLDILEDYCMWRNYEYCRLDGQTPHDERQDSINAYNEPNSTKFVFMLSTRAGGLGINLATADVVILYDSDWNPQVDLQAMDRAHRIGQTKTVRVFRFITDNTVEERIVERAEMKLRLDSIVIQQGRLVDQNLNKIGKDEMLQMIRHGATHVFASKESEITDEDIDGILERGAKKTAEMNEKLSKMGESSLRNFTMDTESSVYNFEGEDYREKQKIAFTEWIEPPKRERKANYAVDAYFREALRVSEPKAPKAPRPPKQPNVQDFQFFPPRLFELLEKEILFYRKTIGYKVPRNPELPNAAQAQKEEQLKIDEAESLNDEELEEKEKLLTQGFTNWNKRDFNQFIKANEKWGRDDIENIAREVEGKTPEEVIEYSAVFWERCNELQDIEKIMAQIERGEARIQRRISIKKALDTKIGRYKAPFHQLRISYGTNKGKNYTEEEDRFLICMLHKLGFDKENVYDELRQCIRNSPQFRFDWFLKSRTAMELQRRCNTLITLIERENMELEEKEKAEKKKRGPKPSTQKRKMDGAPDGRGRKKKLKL
# Sequence of UniProt O43615 (O43615 whole entry, looked up): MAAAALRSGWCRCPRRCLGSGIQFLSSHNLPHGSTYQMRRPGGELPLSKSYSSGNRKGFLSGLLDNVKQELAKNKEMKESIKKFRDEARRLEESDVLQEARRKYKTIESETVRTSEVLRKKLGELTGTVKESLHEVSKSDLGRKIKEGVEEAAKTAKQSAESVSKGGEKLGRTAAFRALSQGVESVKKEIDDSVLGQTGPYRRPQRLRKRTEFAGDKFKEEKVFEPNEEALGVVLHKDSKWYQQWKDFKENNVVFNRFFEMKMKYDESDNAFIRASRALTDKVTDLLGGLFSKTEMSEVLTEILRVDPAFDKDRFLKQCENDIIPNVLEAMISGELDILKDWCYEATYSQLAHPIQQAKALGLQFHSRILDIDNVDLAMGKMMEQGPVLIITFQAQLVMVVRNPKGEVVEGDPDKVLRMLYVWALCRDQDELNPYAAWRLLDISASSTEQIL
# Sequence of UniProt Q15582 (Q15582 whole entry, looked up): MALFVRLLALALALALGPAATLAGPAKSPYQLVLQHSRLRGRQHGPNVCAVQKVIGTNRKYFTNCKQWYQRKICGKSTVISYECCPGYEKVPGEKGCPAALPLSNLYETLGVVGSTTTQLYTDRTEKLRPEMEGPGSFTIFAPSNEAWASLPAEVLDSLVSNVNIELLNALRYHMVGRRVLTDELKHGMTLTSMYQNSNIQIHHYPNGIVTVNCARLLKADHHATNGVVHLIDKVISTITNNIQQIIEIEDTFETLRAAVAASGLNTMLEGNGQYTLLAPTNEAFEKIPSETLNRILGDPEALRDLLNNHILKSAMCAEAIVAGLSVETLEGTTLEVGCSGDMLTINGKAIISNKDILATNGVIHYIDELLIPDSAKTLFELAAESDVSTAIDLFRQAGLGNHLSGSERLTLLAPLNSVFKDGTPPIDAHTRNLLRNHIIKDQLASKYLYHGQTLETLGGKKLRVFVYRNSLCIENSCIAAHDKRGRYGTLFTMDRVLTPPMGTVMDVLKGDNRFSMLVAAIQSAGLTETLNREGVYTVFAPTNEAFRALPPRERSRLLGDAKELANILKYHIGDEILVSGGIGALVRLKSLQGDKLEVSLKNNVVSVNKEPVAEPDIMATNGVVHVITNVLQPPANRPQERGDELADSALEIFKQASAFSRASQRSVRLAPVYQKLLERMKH
# Sequence of UniProt Q15208 (Q15208 whole entry, looked up): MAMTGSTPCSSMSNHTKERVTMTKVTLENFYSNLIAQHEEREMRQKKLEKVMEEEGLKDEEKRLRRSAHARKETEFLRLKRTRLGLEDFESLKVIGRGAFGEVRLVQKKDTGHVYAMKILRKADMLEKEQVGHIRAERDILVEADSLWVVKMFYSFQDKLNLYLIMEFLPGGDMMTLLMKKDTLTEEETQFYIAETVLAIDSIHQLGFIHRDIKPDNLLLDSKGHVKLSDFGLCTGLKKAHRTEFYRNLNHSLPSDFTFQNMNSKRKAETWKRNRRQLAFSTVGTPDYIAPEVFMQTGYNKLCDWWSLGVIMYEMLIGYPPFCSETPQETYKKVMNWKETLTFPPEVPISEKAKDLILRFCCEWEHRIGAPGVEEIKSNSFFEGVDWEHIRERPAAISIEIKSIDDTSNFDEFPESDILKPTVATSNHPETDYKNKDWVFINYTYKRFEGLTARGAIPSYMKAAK
# Sequence of UniProt Q4KMP7 (Q4KMP7 whole entry, looked up): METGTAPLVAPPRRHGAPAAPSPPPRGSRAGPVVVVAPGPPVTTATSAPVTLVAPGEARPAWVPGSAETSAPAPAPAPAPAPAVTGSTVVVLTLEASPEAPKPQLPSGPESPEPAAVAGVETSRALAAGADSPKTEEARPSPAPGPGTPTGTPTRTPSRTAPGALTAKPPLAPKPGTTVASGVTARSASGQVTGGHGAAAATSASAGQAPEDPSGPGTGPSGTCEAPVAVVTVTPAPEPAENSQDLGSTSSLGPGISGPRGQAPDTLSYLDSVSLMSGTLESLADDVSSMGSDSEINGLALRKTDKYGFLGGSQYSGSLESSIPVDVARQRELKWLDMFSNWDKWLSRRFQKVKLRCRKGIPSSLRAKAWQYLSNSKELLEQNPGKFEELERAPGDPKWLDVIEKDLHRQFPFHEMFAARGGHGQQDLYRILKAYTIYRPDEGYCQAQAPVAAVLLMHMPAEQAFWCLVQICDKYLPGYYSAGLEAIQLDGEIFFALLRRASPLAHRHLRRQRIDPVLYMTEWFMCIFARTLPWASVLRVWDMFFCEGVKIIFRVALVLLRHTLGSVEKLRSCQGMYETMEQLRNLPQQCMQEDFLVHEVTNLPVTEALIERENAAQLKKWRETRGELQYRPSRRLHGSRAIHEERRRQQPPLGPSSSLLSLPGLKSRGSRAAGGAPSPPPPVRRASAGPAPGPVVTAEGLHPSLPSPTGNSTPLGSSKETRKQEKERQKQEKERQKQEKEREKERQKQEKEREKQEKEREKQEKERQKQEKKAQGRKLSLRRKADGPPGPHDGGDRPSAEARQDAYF
# Sequence of UniProt Q9BW92 (Q9BW92 whole entry, looked up): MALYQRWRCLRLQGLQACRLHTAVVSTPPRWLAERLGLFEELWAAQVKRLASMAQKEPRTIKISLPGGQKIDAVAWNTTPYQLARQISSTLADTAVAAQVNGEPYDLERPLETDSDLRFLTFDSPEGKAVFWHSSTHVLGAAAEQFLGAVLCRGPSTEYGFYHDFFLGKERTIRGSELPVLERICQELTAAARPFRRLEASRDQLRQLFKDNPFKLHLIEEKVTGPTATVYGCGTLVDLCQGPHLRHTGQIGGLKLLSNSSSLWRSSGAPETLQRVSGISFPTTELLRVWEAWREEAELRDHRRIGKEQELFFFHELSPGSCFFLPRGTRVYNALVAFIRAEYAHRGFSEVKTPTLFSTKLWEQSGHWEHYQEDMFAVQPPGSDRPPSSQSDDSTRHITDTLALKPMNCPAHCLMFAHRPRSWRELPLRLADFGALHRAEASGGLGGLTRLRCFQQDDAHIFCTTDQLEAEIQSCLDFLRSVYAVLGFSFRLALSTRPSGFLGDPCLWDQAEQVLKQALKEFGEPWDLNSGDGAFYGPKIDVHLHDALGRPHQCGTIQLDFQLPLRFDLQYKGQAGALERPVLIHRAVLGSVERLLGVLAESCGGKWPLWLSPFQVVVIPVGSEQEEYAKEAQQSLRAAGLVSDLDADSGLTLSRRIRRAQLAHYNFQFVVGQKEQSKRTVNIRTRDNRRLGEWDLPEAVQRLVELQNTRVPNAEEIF
# Sequence of UniProt Q9UNH7 (Q9UNH7 whole entry, looked up): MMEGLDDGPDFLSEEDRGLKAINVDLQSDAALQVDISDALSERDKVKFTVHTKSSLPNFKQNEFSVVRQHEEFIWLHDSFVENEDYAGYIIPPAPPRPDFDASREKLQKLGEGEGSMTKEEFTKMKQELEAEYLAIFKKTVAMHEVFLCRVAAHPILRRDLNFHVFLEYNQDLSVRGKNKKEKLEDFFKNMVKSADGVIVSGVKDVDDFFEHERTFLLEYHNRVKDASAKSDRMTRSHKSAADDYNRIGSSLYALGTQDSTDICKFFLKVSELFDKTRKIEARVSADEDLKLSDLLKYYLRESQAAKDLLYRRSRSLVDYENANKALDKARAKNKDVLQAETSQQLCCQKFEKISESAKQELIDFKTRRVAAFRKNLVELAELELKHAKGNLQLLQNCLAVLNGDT
# Sequence of UniProt Q15526 (Q15526 whole entry, looked up): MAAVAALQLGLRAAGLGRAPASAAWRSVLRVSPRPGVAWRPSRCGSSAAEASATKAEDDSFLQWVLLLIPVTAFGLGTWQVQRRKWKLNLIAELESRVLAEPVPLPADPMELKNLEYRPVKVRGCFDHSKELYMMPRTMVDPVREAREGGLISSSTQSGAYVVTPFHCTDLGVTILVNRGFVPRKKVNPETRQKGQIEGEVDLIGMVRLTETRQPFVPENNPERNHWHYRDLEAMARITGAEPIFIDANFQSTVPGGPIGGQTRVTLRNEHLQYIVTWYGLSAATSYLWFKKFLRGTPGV
Target,log2 fold change [1],log2 fold change [2],log2 fold change [3],log2 fold change [4],log2 fold change [5],log2 fold change [6],log2 fold change [7],log2 fold change [8],log2 fold change [9],log2 fold change [10],log2 fold change [11],log2 fold change [12],log2 fold change [13],log2 fold change [14],log2 fold change [15],log2 fold change [16],log2 fold change [17],log2 fold change [18],log2 fold change [19],log2 fold change [20]
STAM2 (UniProt O75886),-0.08,-0.032,0.034,0.069,-0.012,0.009,0.074,-0.038,0.021,0.028,-0.039,-0.297 (active),0.063,0.039,-0.007,-0.056,0,0.022,-0.033,-0.128
TGFBI (UniProt Q15582),-0.167,0.101,0.062,0.091,-0.082,0.157,-0.044,-0.255,-0.08,0.068,-0.089,-0.211,-0.044,-0.33,-0.026,0.068,-0.128,0.118,0.171,-0.142
SMG1 (UniProt Q96Q15),-0.068,-0.048,0.031,0.012,0.045,0.029,0.077,-0.096,0.05,0.075,-0.137,-0.391 (active),0.158,0.024,0.002,0.05,0.046,-0.003,0.129,-0.02
SMARCA5 (UniProt O60264),0.042,-0.041,0.038,0.014,0.107,0.085,0.129,0.032,0.149,0.109,-0.242,-0.333,0.045,0.092,-0.088,-0.06,0.053,-0.003,0.121,0.076
TEX264 (UniProt Q9Y6I9),0.053,-0.016,-0.008,0.013,0.023,-0.002,-0.049,0.014,0.317,0.032,0.016,0.356,-0.073,0,-0.201,0.499,0.098,0.039,0.182,0.262
SNRPB2 (UniProt P08579),-0.016,0.007,-0.026,-0.014,-0.015,-0.036,-0.042,-0.048,-0.051,-0.056,0.176,0.174,-0.069,-0.05,0.025,0.069,-0.063,-0.047,-0.008,0.098
STK38 (UniProt Q15208),0.099,-0.054,0.013,0.004,-0.062,0.091,0.12,0.049,0.048,0.022,-0.107,-0.363 (active),0.106,0.035,0,0.003,0.059,0.05,-0.005,-0.068
SURF1 (UniProt Q15526),0.045,-0.008,-0.019,0.087,-0.033,0.042,0.124,-0.01,-0.01,0.027,-0.085,-0.274 (active),-0.055,0.012,-0.013,-0.059,0.013,0.035,-0.016,-0.311 (active)
SUPT5H (UniProt O00267),0.004,-0.054,0.006,0.013,-0.067,0.008,0.068,-0.028,0.035,0.04,-0.018,-0.224 (active),0.084,0.062,-0.054,-0.065,0.056,0.057,-0.056,-0.117
TBC1D10B (UniProt Q4KMP7),-0.019,0.015,0.025,0,-0.051,0.004,0.048,0.014,0.018,0.01,-0.108,-0.114,0.025,0.019,0.022,0.004,-0.005,0.015,-0.053,-0.185
SPR (UniProt P35270),0.103,-0.003,0.063,-0.043,-0.069,-0.019,0.019,0.009,-0.004,-0.076,0.02,0.165,0.013,-0.054,0.412 (active),0.073,0.153,0.008,-0.184,0.012
TIMM44 (UniProt O43615),0.048,-0.028,0.091,0.074,-0.052,-0.002,0.12,-0.096,-0.013,0.055,-0.412 (active),-0.57 (active),-0.004,0.057,-0.006,-0.091,0.012,0.036,-0.056,-0.886 (active)
TAMM41 isoform 3 (UniProt Q96BW9),-0.021,-0.013,0.049,0.056,-0.084,-0.006,0.04,-0.062,0.036,0.046,-0.209,-0.312 (active),-0.004,0.02,-0.02,0.022,0.013,0.005,-0.052,-0.362 (active)
TARS2 (UniProt Q9BW92),-0.027,0.022,0.021,0.078,-0.201,0.008,0.027,-0.013,-0.245 (active),0.028,-0.017,-0.128,0.012,0.02,0.009,-0.002,-0.019,0.018,-0.055,-0.069
SPECC1 (UniProt Q5M775),-0.028,-0.015,0.094,-0.063,-0.08,-0.094,-0.06,-0.102,0.035,0.062,0.109,0.052,-0.013,-0.101,0.037,0.004,-0.111,0.023,0.07,-0.012
SNX6 (UniProt Q9UNH7),-0.04,-0.016,0.019,0.021,-0.025,-0.003,0.076,0.006,0.077,0.079,-0.142,-0.047,0.117,0.015,-0.141,-0.131,0.005,0.08,0.016,-0.77 (active)
